Experimental data taken from PubChem BioAssay.
Several values for one entry are separate records, joined by “and”; a condition that tells them apart may be missing. Equal entries are not always repeated. Results filed as inconclusive are left out. For some assays here: Potency and affinity values are given separately. Activity calls are given as the source filed them. Unless noted, how the calls were made is not given here.

Legend:
[1] = rescue of polyQ-huntingtin neuronal dysfunction in worms, whole organism, C. elegans mechanosensory neurons, N-terminal huntingtin (AID 1599); conditions: touch response, stronger effect = higher value
[2] = reducers of polyQ inclusions in PC12 cells, cell-based, NGF-treated PC12, GFPQ80 (AID 1614); conditions: PC12 NGF-treated GFP-polyQ80 inclusion reduction;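 further: lower means fewer inclusions and 0 means no inclusions at all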
[3] = suppressors of polyglutamine aggregation in yeast, 75Q-TubH (AID 1616); conditions: S. cerevisiae 75Q-TubH polyglutamine aggregation suppression; stronger effect = higher value
[4] = hESC survival regulators, cell-based (AID 493140); conditions: human embryonic stem cell survival screen; stronger effect = higher value;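 further: cells exposed to compounds for four days before counting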
[5] = system: Hepatitis C virus NS3 helicase; test: HCV NS3 helicase inhibitors, primary screen, biochemical, fluorescence polarization, LOPAC1280 library (AID 687035; in the data active means inhibition above about 37%); conditions: Purified HCV NS3 helicase, Cy5-dT15 ssDNA binding fluorescence polarization; stronger effect = higher value; concentration not given here
[6] = Cy5 fluorescence quenching or enhancement artefacts, artefact control for HCV NS3 helicase inhibitor project, biochemical, LOPAC1280 (AID 687037); conditions: Cy5-DNA-NS3h complex fluorescence interference counterscreen
[7] = growth inhibition of DIPG glioma cells, dose response, cell-based, SU-DIPG-XIII, MIPE4.0, CellTiter-Glo, qHTS (AID 1347061; cut-off not given, nearly all actives have AC50 up to about 37 µM;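 further: cells exposed to compound for 48 hours before readout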); conditions: SU-DIPG-XIII viability, CellTiter-Glo ATP luminescence
[8] = growth inhibition of DIPG glioma cells, dose response, cell-based, JHH-DIPG-1, MIPE4.0, CellTiter-Glo, qHTS (AID 1347062; cut-off not given, nearly all actives have AC50 up to about 27 µM;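 on AC50: cells exposed to compound for two days before readout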); conditions: JHH-DIPG-1 viability, CellTiter-Glo ATP luminescence
[9] = SU-DIPG-VI glioma cell viability, MIPE4.0 library, CellTiter-Glo luminescence, qHTS (AID 1347066; cut-off not given, nearly all actives have AC50 up to about 30 µM;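 further: cells exposed to compound for 48 hours before readout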); conditions: CellTiter-Glo ATP luminescence
[10] = phospholipid biosynthesis inhibitors in animal cells, primary screen, cell-based, LOPAC library, screen 4 (AID 1347384); conditions: phospholipid biosynthesis inhibition screen, at 10 µM
[11] = growth inhibition of DIPG glioma cells, dose response, cell-based, SU-DIPG-XVII, MIPE5.0, CellTiter-Glo, qHTS (AID 1347060; cut-off not given, nearly all actives have AC50 up to about 26 µM;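 on AC50: cells exposed to compound for 48 hours before viability readout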); conditions: SU-DIPG-XVII viability, CellTiter-Glo ATP luminescence
[12] = viability loss in pontine glioma line – cell-based, SU-DIPG-XXV, MIPE5.0, CellTiter-Glo, qHTS, dose response (AID 1347065; cut-off not given, nearly all actives have AC50 up to about 26 µM;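 further: cells exposed to compound for 48 hours before ATP readout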); conditions: CellTiter-Glo ATP luminescence
[13] = JHH-DIPG-1 glioma cell viability, MIPE5.0 library, CellTiter-Glo luminescence, qHTS (AID 1347067; cut-off not given, nearly all actives have AC50 up to about 26 µM;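 further: cells exposed to compound for 48 hours before readout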); conditions: JHH-DIPG-1 glioma viability, CellTiter-Glo ATP luminescence
[14] = LFS_MB_1R medulloblastoma cell growth inhibition, synergistic combos for chromothripsis tumors, cisplatin or BGB combos (AID 1671452; in the data active means inhibition above about 80%;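 further: cells exposed for 96 hours before readout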); conditions: LFS_MB_1R medulloblastoma cells, stronger effect = higher value
[15] = MDA-MB-436 breast carcinoma cell growth inhibition, synergistic combos for chromothripsis tumors, BGB or cisplatin combos (AID 1671458); conditions: MDA-MB-436 breast carcinoma growth inhibition, drug combinations, stronger effect = higher value;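 further: cells exposed for 96 hours; 0% = vehicle DMSO and 100% = killing by high DMSO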
[16] = growth inhibition of BT084 medulloblastoma cells, cell-based, ICGC_MB145, cisplatin and BGB IC40 combos (AID 1671461; in the data active means inhibition above about 80%;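 further: cells exposed to drugs for 96 hours; 0% = vehicle DMSO and 100% = high DMSO full killing control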); conditions: drug combinations, stronger effect = higher value
[17] = growth inhibition of RCMB18 medulloblastoma cells, cell-based, cisplatin and BGB IC40 combos (AID 1671462; in the data active means inhibition above about 80%;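 further: cells exposed to compound for four days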); conditions: stronger effect = higher value
[18] = growth inhibition of CRL1545 osteosarcoma cells, cell-based, cisplatin and BGB IC20 combos (AID 1671464; in the data active means inhibition above about 80%;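 further: cells exposed to compound for 96 hours before readout; 0% = vehicle DMSO and 100% = high DMSO killing control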); conditions: stronger effect = higher value
[19] = SU-DIPG-XXV glioma cell viability, MIPE5.0 library, qHTS (AID 1347068; cut-off not given, nearly all actives have IC50 up to about 30 µM;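 on IC50: cells exposed to compound for 48 hours before viability readout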)
[20] = growth inhibition of DIPG glioma cells, dose response, cell-based, SU-DIPG-IV, MIPE4.0, CellTiter-Glo, qHTS (AID 1347063; cut-off not given, nearly all actives have AC50 up to about 30 µM;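 further: compound exposure lasted 48 hours before the viability readout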); conditions: SU-DIPG-IV viability, CellTiter-Glo ATP luminescence
[21] = measured here: combination with cisplatin, at 0.5 µM

Clc1cccc(Cl)c1NC1=NCCN1
rescue above control [1]: 13.6 | inclusion score [2]: 2 | aggregation suppression score [3]: 1.85 | survival [4]: 20.8 (inactive) | inhibition [5]: -4% (inactive) | fluorescence ratio (interference) [6]: 1 (inactive) | outcome [7]: inactive | outcome [8]: inactive | outcome [9]: inactive | outcome [10]: inactive

CCN(CC)CCCC(C)Nc1c2ccc(Cl)cc2nc2ccc(OC)cc12 (centres undefined)
rescue above control [1]: 26.7 | aggregation suppression score [3]: 1.04 | inhibition [5]: 1% (inactive) | fluorescence ratio (interference) [6]: 1 (inactive) | AC50 [11]: 8.33 µM (active) | AC50 [12]: 11.8 µM (active) | AC50 [13]: 11.8 µM (active) | outcome [10]: inactive | inhibition ([14]; at 0.5 µM): 3.87% (inactive) | inhibition ([14]; measured here: combination with BGB IC40, at 0.05 µM): -25.2% | inhibition [14, 21]: 4.45% | inhibition ([14]; measured here: combination with cisplatin, at 5 µM): 100% | inhibition ([15]; at 0.5 µM): 4.39% (inactive) | inhibition ([15]; measured here: BGB combination, at 0.5 µM): -0.472% | inhibition ([15]; measured here: BGB combination, at 5 µM): 95.8% | inhibition ([15]; measured here: cisplatin combination, at 0.5 µM): -17.3% | inhibition ([15]; measured here: cisplatin combination, at 5 µM): 98% | inhibition ([16]; at 0.5 µM): 1.42% (inactive) | inhibition ([16]; cisplatin combination, at 0.5 µM): -5.45% | inhibition ([16]; cisplatin combination, at 5 µM): 99.5% | inhibition ([16]; measured here: BGB IC40 combination 0.05 uM, at 0.05 µM): -3.72% | inhibition ([16]; single agent, at 5 µM): 105% | inhibition ([17]; at 0.5 µM): -4.03% (inactive) | inhibition ([17]; cisplatin combo, at 5 µM): 92.9% | inhibition ([17]; measured here: BGB IC40 combination, at 0.05 µM): -9.76% | inhibition [17, 21]: -29.6% | inhibition ([17]; single agent, at 5 µM): 73.4% | inhibition ([18]; at 0.5 µM): 9.17% (inactive) | inhibition ([18]; measured here: with BGB IC20 combination, at 0.5 µM): -5.37% | inhibition ([18]; measured here: with cisplatin IC20 combination, at 0.5 µM): 14.5% | inhibition ([18]; single agent, at 0.05 µM): -8.93% | inhibition ([18]; single agent, at 5 µM): 99.9%

CCN(CC)CCCC(C)Nc1ccnc2cc(Cl)ccc12 (centres undefined)
rescue above control [1]: 4.09 | inclusion score [2]: 2 | aggregation suppression score [3]: 1.49 | survival [4]: 6.67 (inactive) | inhibition [5]: -3% (inactive) | fluorescence ratio (interference) [6]: 1 (inactive) | AC50 [7]: 0.00833 µM (active) | outcome [12]: inactive | outcome [13]: inactive | outcome [19]: inactive | outcome [10]: inactive

CC1=C(CC(=O)O)c2cc(F)ccc2/C1=C\c1ccc(S(C)=O)cc1 (centres undefined)
rescue above control [1]: -1.24 | inclusion score [2]: 2 | aggregation suppression score [3]: 1.01 | inhibition [5]: 1% (inactive) | fluorescence ratio (interference) [6]: 1 (inactive) | outcome [11]: inactive | AC50 [7]: 20.9 µM (active) | outcome [12]: inactive | outcome [9]: inactive | outcome [13]: inactive | outcome [19]: inactive | outcome [10]: inactive

Cc1noc(NS(=O)(=O)c2ccc(N)cc2)c1C
rescue above control [1]: -13 | inclusion score [2]: 2 | aggregation suppression score [3]: 1.13 | survival [4]: 8.25 (inactive) | outcome [7]: inactive | outcome [8]: inactive | outcome [20]: inactive | outcome [9]: inactive

CC[C@H](C)C(=O)O[C@H]1C[C@@H](C)C=C2C=C[C@H](C)[C@H](CC[C@@H]3C[C@@H](O)CC(=O)O3)[C@H]21
rescue above control [1]: -2.24 | aggregation suppression score [3]: 0.603 | survival [4]: 2.08 (inactive) | outcome [7]: inactive | outcome [12]: inactive | outcome [9]: inactive | outcome [19]: inactive

Oc1ccc(/C=C/c2cc(O)cc(O)c2)cc1
survival [4]: 13.8 (inactive) | inhibition [5]: -3% (inactive) | fluorescence ratio (interference) [6]: 1 (inactive) | outcome [8]: inactive | outcome [9]: inactive | outcome [13]: inactive | outcome [10]: inactive

CC(C)NCC(O)c1ccc(O)c(O)c1 (centres undefined)
rescue above control [1]: 7.5 | inclusion score [2]: 2 | aggregation suppression score [3]: 1.28 | survival [4]: 4.58 (inactive) and 3.08 (inactive) | inhibition [5]: -3% (inactive) | fluorescence ratio (interference) [6]: 1 (inactive) | outcome [11]: inactive | AC50 [8]: 1.48 µM (active) | outcome [12]: inactive | outcome [9]: inactive | outcome [13]: inactive | outcome [19]: inactive | outcome [10]: inactive

NC12CC3CC(CC(C3)C1)C2
rescue above control [1]: -3.19 | inclusion score [2]: 2 | aggregation suppression score [3]: 1.59 | survival [4]: 4.42 (inactive) | inhibition [5]: -1% (inactive) | fluorescence ratio (interference) [6]: 0.9 (inactive) | outcome [11]: inactive | outcome [9]: inactive | outcome [13]: inactive | outcome [19]: inactive | outcome [10]: inactive

CCC1(c2ccccc2)C(=O)NCNC1=O
rescue above control [1]: -6.81 | inclusion score [2]: 2 | aggregation suppression score [3]: 1.22 | survival [4]: 5.92 (inactive) | inhibition [5]: 1% (inactive) | fluorescence ratio (interference) [6]: 1 (inactive) | outcome [11]: inactive | AC50 [8]: 8.33 µM (active) | AC50 [20]: 5.9 µM (active) | outcome [12]: inactive | outcome [9]: inactive | outcome [13]: inactive | outcome [19]: inactive | outcome [10]: inactive

c1ccc(CC2=NCCN2)cc1
rescue above control [1]: -6.48 | inclusion score [2]: 2 | aggregation suppression score [3]: 1.3 | survival [4]: 21.6 (inactive)

c1ccc([C@H]2CN3CCSC3=N2)cc1
rescue above control [1]: -9.67 | inclusion score [2]: 1.5 | aggregation suppression score [3]: 1.54 | survival [4]: 17.8 (inactive) and 98.4 (inactive) | inhibition [5]: -1% (inactive) | fluorescence ratio (interference) [6]: 1 (inactive) | outcome [11]: inactive | outcome [7]: inactive | outcome [8]: inactive | outcome [12]: inactive | outcome [13]: inactive | outcome [19]: inactive | outcome [10]: inactive

CCOC(=O)[C@H](CCc1ccccc1)N[C@H]1CCc2ccccc2N(CC(=O)O)C1=O
outcome [11]: inactive | AC50 [7]: 20.9 µM (active) | AC50 [8]: 16.6 µM (active) | AC50 [20]: 10.5 µM (active) | outcome [12]: inactive | outcome [13]: inactive | outcome [19]: inactive

CC[C@H]1CN2CCc3cc(OC)c(OC)cc3[C@@H]2C[C@@H]1C[C@H]1NCCc2cc(OC)c(OC)cc21
inhibition [5]: 2% (inactive) | fluorescence ratio (interference) [6]: 1 (inactive) | AC50 [11]: 0.263 µM (active) | AC50 [8]: 1.32 µM (active) | AC50 [20]: 0.526 µM (active) | AC50 [12]: 0.417 µM (active) | AC50 [9]: 20.9 µM (active) | AC50 [13]: 0.833 µM (active) | IC50 [19]: 0.742 µM (active) | outcome [10]: inactive

O=C1CCC(N2C(=O)c3ccccc3C2=O)C(=O)N1 (centres undefined)
rescue above control [1]: 21.9 | inclusion score [2]: 2 | aggregation suppression score [3]: 1.48 | survival [4]: 19.2 (inactive) | inhibition [5]: -6% (inactive) | fluorescence ratio (interference) [6]: 1 (inactive) | outcome [7]: inactive | outcome [20]: inactive | outcome [9]: inactive | outcome [13]: inactive | outcome [19]: inactive | outcome [10]: inactive

CN1C(C(=O)Nc2ccccn2)=C(O)c2ccccc2S1(=O)=O
rescue above control [1]: 9.46 | inclusion score [2]: 2 | aggregation suppression score [3]: 0.134 | survival [4]: 20 (inactive) | inhibition [5]: -1% (inactive) | fluorescence ratio (interference) [6]: 1 (inactive) | outcome [11]: inactive | outcome [7]: inactive | outcome [8]: inactive | outcome [12]: inactive | outcome [9]: inactive | outcome [13]: inactive | outcome [19]: inactive | outcome [10]: inactive

CCCCCN=C(N)N/N=C/c1c[nH]c2ccc(OC)cc12
AC50 [11]: 13.2 µM (active) | outcome [7]: inactive | AC50 [12]: 14.8 µM (active) | outcome [9]: inactive | outcome [19]: inactive

CCC(C)(C)C(=O)O[C@H]1C[C@@H](C)C=C2C=C[C@H](C)[C@H](CC[C@@H]3C[C@@H](O)CC(=O)O3)[C@H]21
survival [4]: 1.17 (inactive) | outcome [7]: inactive | AC50 [20]: 18.7 µM (active) | outcome [19]: inactive
